Measurements published in PubChem BioAssay AID686978 (National Center for Advancing Translational Sciences (NCATS), 2013).
Out of some 420,000 compounds screened, about 64,000 (15%) were called active. About 27% were inconclusive and are not listed. The list is a sample of the results. A number with no mark means an inactive call. Calls come from the whole dose curve; as a rule, active = well fitted inhibition curve with a large enough effect; inconclusive = small, poorly fitted or top-dose-only effect; inactive = flat fitted curve, though single readings scatter.

Assay: qHTS for Inhibitors of human tyrosyl-DNA phosphodiesterase 1 (TDP1): qHTS in cells in absence of CPT; note: nearly all actives have a fitted effect of over 55% in size
Details: DT40 Tdp1-/- hTDP1 cells, no CPT, ATP luminescence, 48 h; activity change, negative = growth inhibition: at 46.2 µM (top of the series)
How it was run: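 Cells were dispensed at 400 per well, compounds added by pin tool, plates incubated ≥48 hr at 37 °C, then CellTiter-Glo added for 30 min at room temperature before luminescence reading. Line: DT40 Tdp1-/- complemented with hTDP1; camptothecin omitted.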
% is set by controls: 0 for no effect and ±100 for the full control effect; potency is the fitted concentration of half-maximal effect.

SMILES | activity change, negative = growth inhibition [%] | Potency
Cc1ccc(CNC(=O)c2ccccc2CCc2ccccc2)cc1 | -10.1 | –
COC(=O)c1ccc2nc(-c3cccc(Br)c3)c(Cc3ccccc3C(F)(F)F)n2c1 | -18 | –
Cc1cc(NC(=O)CSc2nnnn2-c2ccc(F)cc2)no1 | -0.549 | –
Cc1nc(-c2ccc(F)cc2)c(CC(=O)N(C)CC(=O)Nc2c(C)cccc2C)s1 | -0.693 | –
Cc1cccc(NC(=O)N2CCCCCC2)c1C | 17.4 | –
Cc1occc1C(=O)Nc1cccc(S(=O)(=O)N2CCOCC2)c1 | -21.2 | –
COC1C[C@@H](O[C@@H]2C(C)C(=O)OC(C)C(C)C(O)C(C)C(=O)[C@@]3(CO3)CC(C)C(OC3OC(C)CC(N(C)C)C3O)C2C)OC(C)[C@@H]1O (stereo not given in full) | -0.826 | –
CCNC(=O)NNC(=O)C1CC(c2cccs2)=NO1 (stereo not given) | 1.39 | –
C=CCNc1cnn(-c2ccc(C)cc2)c(=O)c1Cl | -2.77 | –
CCOC(=O)c1c(C)[nH]c(C)c1S(=O)(=O)N1CCCC(C(=O)NCc2ccccc2Cl)C1 (stereo not given) | -27.1 | –
Cc1ccc(-c2csc(NC(=O)Cn3[nH]c(=O)c4ccccc4c3=O)n2)cc1 | – | 16.4 µM (active)
O=C(CC(c1cccs1)N1Cc2ccccc2C1=O)Nc1ccc(F)cc1F (stereo not given) | – | 16.4 µM (active)
O=C(Nc1ccc2nc(SCC(=O)N3CCCc4ccccc43)sc2c1)c1ccc(F)cc1 | – | 2.91 µM (active)
COC(=O)C1=C(C(=O)OC)[C@@H]2N(Cc3ccccc3)c3ccccc3[C@@]23C[C@@H](C(=O)OC)N(S(=O)(=O)c2ccc(C(F)(F)F)cc2)C3=N1 | -22.1 | –
Cc1ccc2c(=O)c(C(=O)c3ccc(F)cc3)cn(CC(=O)NC3CCCCC3)c2n1 | -11.5 | –
CN(C)C(=O)c1cccc(-c2cnc3sc(NCc4ccc5c(c4)OCO5)nn23)c1 | – | 13 µM (active)
O=C(c1ccc(Cl)cc1)n1nc(-c2cccnc2)nc1NCc1ccc(F)cc1 | -17.7 | –
CCC1(CC)C(=O)C2=C3C1[C@H](C(=O)OC)C=C(C(=O)OC)C[C@H]3[C@H]1C(=O)N(Cc3ccccc3)C(=O)[C@H]1[C@H]2C (stereo not given in full) | – | 16.4 µM (active)
Cc1ccc(/C=C2\SC(=S)N(CCC(=O)Nc3ccc(O)cc3)C2=O)cc1 | -12.5 | –
O=C1CC(Cc2ccc(Cl)cc2)C(=O)N1c1cc(Cl)ccn1 (stereo not given) | 5.45 | –
COCCCN1C(=O)c2ccc(C(=O)OCC(=O)NCc3ccccc3OC)cc2C1=O | 7.9 | –
CCOC(=O)N1CCC(Nc2c(NCCN3CCN(c4cccc(Cl)c4)CC3)c(=O)c2=O)CC1 | -11.3 | –

SMILES | activity change, negative = growth inhibition [%] | Potency
COc1cccc(N(CC(=O)NC2CCCC2)C(=O)CCCC(=O)Nc2ccccn2)c1 | -2.2 | –
O=C(Cn1nnc(-c2ccccc2)n1)NCc1ccc2c(c1)OCO2 | -21.4 | –
CCOc1ccccc1Nc1ccc(C(=O)O)cc1[N+](=O)[O-] | 8.42 | –
O=C(Nn1cc(C(=O)N2CCN(c3ccccc3F)CC2)c2ccccc2c1=O)c1cnccn1 | – | 13 µM (active)
CCCCN(CC)C(=O)c1ccc2c(c1)OCO2 | -22.7 | –
c1n[nH]c(NCc2ccc3c(c2)OCO3)n1 | -9.16 | –
O=C(Nc1cccc(C(F)(F)F)c1)c1ccc(N2CCNCC2)c([N+](=O)[O-])c1 | – | 18.4 µM (active)
O=C(c1ccc(F)cc1)N1CCCC(C(=O)N2CCCCC2)C1 (stereo not given) | 4.71 | –
COc1ccccc1N(CC(=O)Nc1ccc(C(F)(F)F)cc1)S(C)(=O)=O | 4.9 | –
CCOc1cc(/C=C2/C(=N)N3OC(C)=CC3=NC2=O)ccc1OC | -2.7 | –
O=C(NCCc1cccc(F)c1)C1CCCN(c2nc3ccccc3s2)C1 (stereo not given) | – | 23.1 µM (active)
CCCNC(=O)c1ccc(N2CCC3(CC2)CC(c2cccc(Br)c2)=NO3)c(NC(=O)c2ccco2)c1 | – | 6.51 µM (active)
Cc1nnc(-c2ccc(Oc3ccc(C)c(C)c3)c([N+](=O)[O-])c2)o1 | – | 9.2 µM (active)
O=S(=O)(c1cccc(-c2cn3ccccc3n2)c1)N1CCCC1 | -13.3 | –
Cc1nc2ccccc2n1CC(=O)N/N=C/c1cccs1 | -6.77 | –
COc1cc2sc(C)nc2cc1C | 2.23 | –
CN(C)c1nc(-c2cccnc2)nc(-c2ccc(Cl)cc2)c1C#N | -26.8 | –
C[C@@H]1CN([C@@H](C)CO)S(=O)(=O)c2ccc(-c3ccc(C(=O)N(C)C)cc3)cc2O[C@@H]1CN(C)Cc1ccccc1C(=O)O | 10.6 | –
CCCCC(=O)N(c1ccc(OC)cc1)C1C=CS(=O)(=O)C1 (stereo not given) | -8.95 | –
O=C(CSc1nnc(-c2ccccn2)n1-c1ccccc1)Nc1ccc2c(c1)OCO2 | -6.15 | –
CCCn1c(C(O)c2cc(OC)ccc2OC)nc2ccccc21 (stereo not given) | -14.8 | –
Cc1ccc(Cn2nnc3c(=O)n(CC(=O)N4CCCCC4)cnc32)cc1 | -21.5 | –

SMILES | activity change, negative = growth inhibition [%] | Potency
O=C(Cc1ccccc1)NCC1OCCc2ccccc21 (stereo not given) | -8.35 | –
O=C1CN(C(=O)Nc2ccccc2C(F)(F)F)C(c2ccccc2)c2c(sc3c2CCCC3)N1 (stereo not given) | – | 18.4 µM (active)
COC(=O)Cc1ccc(OCC(=O)NC2CCCC2)cc1 | – | inactive
CCCCN(CC)CCCNC(=O)c1ccc(CSc2nc3ccncc3[nH]2)cc1 | -13.3 | –
COc1ccc(C(=O)NC2CC(C)(C)NC(C)(C)C2)cc1OC | -0.888 | –
COc1ccc2c(c1)C(=C(C#N)C#N)C(=O)N2CCc1ccccc1 | – | 14.6 µM (active)
c1ccc(-c2nc(NCc3ccco3)c3ccccc3n2)cc1 | – | 23.1 µM (active)
CN(C)c1ccc(CN2CCOc3ccc(CN4CCC(O)(c5cccnc5)CC4)cc3C2)cc1 | – | 16.4 µM (active)
O=C(Nc1ccccc1Cl)c1ccccc1S(=O)(=O)c1ccccc1[N+](=O)[O-] | -2.25 | –
Cc1ccc(CS(=O)(=O)CCC(=O)NC2CC2)cc1 | -0.142 | –
CONC(=O)c1cc(OCC(F)(F)F)ccc1OCC(F)(F)F | 2.93 | –
COCCCN(C(=O)CSCc1ccc(C)cc1)c1c(N)n(Cc2ccccc2)c(=O)[nH]c1=O | -1.36 | –
O=C(NCC1CCCO1)/C(=C/c1ccc(Cl)cc1)NC(=O)c1ccccc1 (stereo not given) | -11.4 | –
Cc1nc2ccccc2c(=O)n1-c1ccc(NS(=O)(=O)c2ccc(F)cc2F)cc1 | -14.2 | –
COc1cccc(OCCn2c(-c3ccc(Br)cc3)nc3ccccc3c2=O)c1 | -7 | –
O=C(Nc1ccc(C(=O)NCc2ccccc2Cl)cc1)C1=CSCCO1 | -20.2 | –
O=S(=O)(Nc1ccccc1)c1ccc(NS(=O)(=O)c2cccs2)cc1 | -2.38 | –
O=C(NC(=S)Nc1ccc(S(=O)(=O)Nc2ncccn2)cc1)c1cccc(Br)c1 | -16.1 | –
COCC(C)NC(=O)COc1nncc2ccccc12 (stereo not given) | -1.48 | –
CC1CN(C(=S)Nc2cccc(F)c2)CC(C)O1 (stereo not given) | -12.5 | –
Cc1ccc(S(=O)(=O)N2CCN(c3ccccc3)CC2)cc1C | 3 | –
